We go through 14 compounds from PubChem BioAssay (EPA / NIEHS).

Structures are written as SMILES. Results filed as inconclusive are left out. Activity calls are given as the source filed them. Rule for the calls, unless noted: active = hit-call score of the fitted dose curve at least 0.9, where 1 is the maximum; inactive = score below 0.9.

A short description of assay [1]: CCTE_Shafer_MEA_acute_cross_correlation_area: CCTE's Neural Acute Assay for Area of Cross Correlation, Shafer Lab (AID 2284024).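 Note: area under pooled inter-electrode spike cross-correlation near zero lag as percent change from own baseline; curves fitted for loss of cross-correlation area so actives lower synchrony.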 In short, it runs like this:
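Extracellular recordings from cultured rat cortical neurons measure network synchrony as cross-correlation area; each well's post-compound value (0.03-40 uM, 40 min) is compared with its own 40 min baseline to give percent change.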

A short description of assay [2]: CCTE_Shafer_MEA_acute_cross_correlation_HWHM: CCTE's Neural Acute Assay for Cross Correlation at Half Width at Half Maximum, Shafer Lab (AID 2284026).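 Note: percent change per well from pre-dose baseline in spike cross-correlogram half width; hits are a decrease in cross-correlogram half width relative to DMSO.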 In short, it runs like this:
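Percent change in cross-correlogram half width at half maximum, narrower meaning more synchrony, was derived per well from paired 40-min recordings before and during exposure to 0.03-40 uM compound in rat cortical cultures at 37 C.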

Assay [3] can be described thus: CCTE_Shafer_MEA_acute_synchrony_index: CCTE's Neural Acute Assay for Synchrony, Shafer Lab (AID 2284027).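 Note: network synchrony index of spontaneous spiking in primary rat cortical neurons on MEAs; fitted for loss of signal so actives lower synchrony relative to DMSO.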 In short, it runs like this:
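Primary rat cortical neurons on 48-well MEAs, dosed at 0.03–40 uM on DIV 13 or 15. Spikes are recorded for 40 min at 37C before and after exposure, and synchrony index (0–1) is expressed as percent change from baseline per well.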

Assay [4] concerns the target Estrogen receptor (Homo sapiens) (UniProt P03372). Briefly: CCTE_Deisenroth_AIME_384WELL_LUC_Active: CCTE's 384-well Estrogen Receptor Transactivation Assay with AIME metabolic competence (ERTA luciferase; metabolism positive), Deisenroth Lab (AID 2284030; active = hit-call score of the fitted dose curve at least 0.9, where 1 is the maximum). Summed up: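 Estrogenic luciferase signal in VM7Luc4E2 cells is measured at 24 hour, after chemicals have been preconditioned 2 hours with PB/BNF-induced rat hepatic S9 in alginate. Gain of signal is fitted relative to 17beta-estradiol, across 0.002 - 200 uM.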

A short description of assay [5]: CCTE_Deisenroth_AIME_384WELL_CTox_Active: Cytotoxicity Assessment (CTOX) in CCTE's 384-well Estrogen Receptor Transactivation Assay with AIME metabolic competence (metabolism positive), Deisenroth Lab (AID 2284037; active = hit-call score of the fitted dose curve at least 0.9, where 1 is the maximum;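 note: chemicals first conditioned 2 h by alginate-bound induced rat liver S9 before cells; activity means signal loss indicating cell death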). Summed up: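 VM7Luc4E2 breast cells received medium pre-incubated 2 h with chemical over alginate microspheres holding induced male Sprague Dawley rat liver S9; viability read 24 h later by protease-substrate fluorescence. Loss of signal, bidirectional fit, 0.002–200 uM.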

The target in assay [6] is Estrogen receptor (Homo sapiens) (UniProt P03372). The assay can be described thus: CCTE_Deisenroth_AIME_384WELL_LUC_Inactive: CCTE's 384-well Estrogen Receptor Transactivation Assay without AIME metabolic competence (ERTA luciferase; metabolism negative), Deisenroth Lab (AID 2284038; active = hit-call score of the fitted dose curve at least 0.9, where 1 is the maximum;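 note: hits raise estrogen receptor luciferase signal so potencies reflect agonists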). Summed up: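 Metabolism-negative mode: chemicals (10-point, 0.002–200 uM) held 2 h with alginate-water microspheres, then conditioned medium applied to VM7Luc4E2 cells for 24 h. Luciferase induction referenced to 17beta-estradiol.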

Assay [7] in a line: CCTE_Deisenroth_AIME_384WELL_CTox_Inactive: Cytotoxicity Assessment (CTOX) in CCTE's 384-well Estrogen Receptor Transactivation Assay without AIME metabolic competence (metabolism negative), Deisenroth Lab (AID 2284039; active = hit-call score of the fitted dose curve at least 0.9, where 1 is the maximum;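 note: cell viability via live-cell protease substrate cleaved to fluorescent probe; cells exposed 24 h to medium preincubated 2 h with alginate-water beads without S9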). In short, it runs like this:
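Fluorescence from a live-cell protease substrate, read after 24 h in VM7Luc4E2 cells, indicated viability. Test medium came from a 2 h AIME step without hepatic S9 (alginate-water microspheres); concentrations spanned 0.002 - 200 uM, single technical replicate per run.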

Assay [8] can be described thus: CCTE_Shafer_MEA_dev_firing_rate_mean: CCTE's Neural Network Formation Assay for Mean Firing Rate, Shafer Lab (AID 2284031). In short, it runs like this:
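Primary rat cortical neurons on 48-well MEA plates, exposed from plating day 0 with dosing renewed on DIV 5 and 9. Mean well firing rate over active electrodes, recorded days 5, 7, 9, 12, summarised as trapezoidal AUC.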

Assay [9] is described as follows: CCTE_Shafer_MEA_dev_per_burst_spike_percent: CCTE's Neural Network Formation Assay for Percent of Spikes in a Burst, Shafer Lab (AID 2284032). The method, then: CCTE_Shafer_MEA_dev assay is conducted using Axion Biosystems 48 well microelectrode array (MEA) plates and Maestro recording system. Each well of the MEA plate contains a grid of 16 microelectrodes embedded in the culture surface. Electrically active cells, such as neurons, can be cultured over the electrodes, and electrical activity in these cells can be recorded extracellularly. The spontaneous firing of neurons is captured from each electrode on a microsecond timescale providing both temporally and spatially precise data. […] The CCTE_Shafer_MEA_dev assay uses primary cultures of rat cortical neurons. Recordings are made on days post-plating 5, 7, 9 and 12. As these cultures mature over time, neural networks develop functional activity and form cohesive networks in which electrical activity can be highly coordinated. CCTE_Shafer_MEA_dev_per_burst_spike_percent is 1 of 19 assay components of the CCTE_Shafer_MEA_dev assay. It measures the percentage of spikes (action potential firings) in a single-electrode burst (temporally-clustered group of spikes) as the total number spikes in bursts divided by the total number of spikes during a recording in a microelectrode array (MEA) using Axion Biosystems Maestro 768 channel amplifier with the AxIS adaptive spike detector. The percent of spikes in bursts is averaged across the actively bursting electrodes to report a well-mean value. To collapse across multiple recordings made on days post-plating 5, 7, 9 and 12, the trapezoidal area-under-the-curve of the component is calculated.Data from the assay component CCTE_Shafer_MEA_dev_per_burst_spike_percent was analyzed into 1 assay endpoint. This assay endpoint, CCTE_Shafer_MEA_dev_per_burst_spike_percent, was analyzed in the negative analysis fitting direction relative to DMSO as the negative control and baseline of activity. Using a type of functional reporter, gain or loss-of-signal activity can be used to understand electrical activity. […]

The nature of assay [10]: CCTE_Shafer_MEA_dev_active_electrodes_number: CCTE's Neural Network Formation Assay for Number of Active Electrodes, Shafer Lab (AID 2284040; active = hit-call score of the fitted dose curve at least 0.9, where 1 is the maximum). In short, it runs like this:
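Primary rat cortical neurons on 16-electrode MEA wells, exposed from day 0 through day 12 with compound renewed at DIV 5 and 9 feeds. Active electrodes (mean firing ≥5 spikes/min) counted at DIV 5, 7, 9, 12; trapezoidal AUC across days, loss-of-signal versus DMSO.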

Usually AC50 stands for the concentration giving half of the maximal activity seen.

Estrogen receptor (Homo sapiens), sequence (P03372 whole entry, looked up): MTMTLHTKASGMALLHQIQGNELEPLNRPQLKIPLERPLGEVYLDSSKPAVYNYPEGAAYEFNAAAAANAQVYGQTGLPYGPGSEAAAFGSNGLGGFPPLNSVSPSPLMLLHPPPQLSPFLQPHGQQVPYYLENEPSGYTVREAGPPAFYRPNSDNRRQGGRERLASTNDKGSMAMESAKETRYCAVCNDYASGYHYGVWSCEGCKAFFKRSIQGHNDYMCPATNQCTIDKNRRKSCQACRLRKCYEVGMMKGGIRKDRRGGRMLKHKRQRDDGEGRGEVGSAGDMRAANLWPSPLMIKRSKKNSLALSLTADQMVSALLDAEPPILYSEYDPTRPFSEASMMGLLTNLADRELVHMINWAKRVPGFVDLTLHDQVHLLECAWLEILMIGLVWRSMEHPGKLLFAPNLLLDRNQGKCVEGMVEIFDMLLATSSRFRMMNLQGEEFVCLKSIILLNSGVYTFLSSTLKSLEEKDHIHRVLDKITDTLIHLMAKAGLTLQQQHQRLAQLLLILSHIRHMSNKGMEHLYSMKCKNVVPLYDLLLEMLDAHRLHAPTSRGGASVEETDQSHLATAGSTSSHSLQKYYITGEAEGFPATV

Turning to `CCC(=O)OCc1ccccc1`, in assay [1], the AC50 was 9.43 nM (active). Besides, the result in assay [2] and in assay [3] was inactive.
Consider `CC(=O)OCCC(C)CC(C)(C)C` (stereo not drawn), for which the call in assay [1], in assay [2] and in [3] was inactive.
As to `C[C@H]1C[C@@H]2[C@H]([C@@H](O)C[C@@]3(C)[C@H]2CC[C@]3(O)C(=O)CO)[C@@]2(C)C=CC(=O)C=C12`, the AC50 in [1] was 4.5 nM (active). The result in [2] and in [3] was inactive.
On to `C=C[Si](OCC)(OCC)OCC`, for which the outcome in [1], in assay [2] and in assay [3] was inactive.
Turning to `Cc1cc(C2(c3cc(C)c(O)cc3C)OS(=O)(=O)c3ccccc32)c(C)cc1O`, the outcome in [1], in assay [2] and in assay [3] was inactive.
Take `OC[C@H]1O[C@H](O[C@]2(CCl)O[C@H](CCl)[C@@H](O)[C@@H]2O)[C@H](O)[C@@H](O)[C@H]1Cl`: the call in assay [1], in [2] and in assay [3] was inactive.
With `NCCCN1CCOCC1`, the result in assay [4], in assay [5], in assay [6] and in assay [7] was inactive.
On to `CC(=O)[C@H]1CC[C@H]2[C@@H]3CC=C4C[C@@H](O)CC[C@]4(C)[C@H]3CC[C@]12C`, for which the concentration at half-maximal activity (AC50) in [1] was 3 nM (active); in assay [3], 0.00409 µM (active). Moreover, in [2], the compound was classed as inactive.
Consider `CCCCCCCCC=O`, for which the call in assay [1], in [2] and in assay [3] was inactive.
Turning to `OC1OC[C@@H](O)[C@H](O)[C@H]1O` (stereo partly drawn), the compound was classed as inactive in [1], in assay [2], in assay [3] and in assay [5].
As to `Nc1cc([N+](=O)[O-])ccc1O`, the outcome in [1] was inactive. The AC50 in assay [2] is 24.4 µM (active); in [3] it was 22.6 µM (active).
For `COc1cc(C=O)ccc1OC(=O)C(C)C`, the result in assay [1], in [2] and in [3] was inactive.
As for `CC(=O)OCCOC(C)=O`, the call in assay [4], in [5], in [6] and in assay [7] was inactive.
For `CN(C)C(=N)N=C(N)N`, the compound was called inactive in assay [1], in [2], in assay [3], in [8], in [9] and in assay [10].
